Screening data from PubChem BioAssay.
Methyltransferases: Primary Screen for Target Class Profiling of Small Molecule Inhibitors of Methyltransferases; purified enzyme, MTase-Glo SAH luminescence; active compounds read low; calls only at 40 µM; 3.9% of 25,000 active; call rule not given here
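Each enzyme was assayed with SAM and its substrate. SAH formation detected by MTase-Glo luminescence; single-point 40 uM screen[…].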
MTase-Glo counter: Counterscreen for Target Class Profiling of Small Molecule Inhibitors of Methyltransferases | AID 1745851, 2022 | Potency, µM (top dose mostly 57.3 µM), hits mostly inhibitors | shares compounds with Methyltransferases | 6% of 180 active | MTase-Glo coupled enzymes, SAH conversion luminescence, no MTase; active = well fitted inhibition curve with a large enough effect
Calls only. The full list was thinned out, with hits kept by preference.

Results for COc1ccc(Cn2c(=O)c3ccccc3n3c(-c4ccccc4OC)nnc23)cc1 ?
Methyltransferases: inactive

Results for CC1CCC(NC(=O)C2(C)Cn3c(ccc3-c3ccco3)C(=O)N2Cc2ccccc2F)CC1 (configuration not stated) ?
Methyltransferases: inactive

How did CCOC(=O)c1cc2n(n1)CC(C)(C(=O)NCCC(C)C)N(c1ccc(OCC)cc1)C2=O (configuration not stated) do in these assays?
Methyltransferases: inactive

How did CN1CCC(N2CC[C@H](c3nc4ccc(C(F)(F)F)cc4[nH]3)C2)CC1 do in these assays?
Methyltransferases: active; MTase-Glo counter: inactive

What do the screens show for `COc1ncccc1-c1nccn2c(C3CN(Cc4ccccc4O)C3)ncc12`?
Methyltransferases: active; MTase-Glo counter: inactive

Results for CCOC(=O)C1CCN(C(=O)c2ccc3nccn3c2)CC1 ?
Methyltransferases: inactive

Results for CCCSCCCN1C(=O)c2nc3ccccc3n2CC1(C)C(=O)NC1CCCCC1C (configuration not stated) ?
Methyltransferases: inactive

How did CN1C(=O)c2cc(C(=O)NCc3ccccc3)nn2CC1(C)C(=O)NCc1ccc(F)cc1 (configuration not stated) do in these assays?
Methyltransferases: inactive

How did OCCN1CCN(c2ccc(-c3nc(-c4cccc(C(F)(F)F)c4)no3)cn2)CC1 do in these assays?
Methyltransferases: inactive

How did COc1ccccc1-c1[nH]nc2ncc(C(=O)NCC3CC3)nc12 do in these assays?
Methyltransferases: active; MTase-Glo counter: inactive

How did CN1CCN2c3ccccc3Cc3ccccc3C2C1 (configuration not stated) do in these assays?
Methyltransferases: inactive

Results for C1=C(c2nc(-c3ccncc3)cc3c2ccn3Cc2cccnc2)CCOC1 ?
Methyltransferases: active; MTase-Glo counter: inactive

Results for COc1cccc(N2C(=O)NC(=NC3CCCCC3)C23CCCN(CC2CCCCC2)C3)c1 (configuration not stated) ?
Methyltransferases: active; MTase-Glo counter: inactive

Results for O=C(Nc1ccc(Cl)cc1)c1nc(Nc2ccccc2)c2ccccc2n1 ?
Methyltransferases: inactive

What do the screens show for `CC(C)c1nccn1CCCNC(=O)c1ccc(-c2cccc(F)c2)nc1`?
Methyltransferases: active; MTase-Glo counter: inactive

What do the screens show for `Nc1ncnc2c1ncn2[C@@H]1O[C@H](CO)[C@@H](O)[C@H]1O`?
Methyltransferases: inactive

What do the screens show for `COc1ccc2c(c1)C(CN1CCN(c3ccc4oc(C(=O)O)cc4c3Cl)CC1)=CC(C)(C)CO2`?
Methyltransferases: active; MTase-Glo counter: inactive

Results for COc1cccc(CN2C(=O)c3cc4oc(C)cc4n3CC2(C)C(=O)NC2CCCCC2)c1OC (configuration not stated) ?
Methyltransferases: inactive

What do the screens show for `COc1ccc(-c2cc(C(=O)NCc3cccnc3)c3c(c2)N(C)CCO3)cc1OC`?
Methyltransferases: active; MTase-Glo counter: inactive

What do the screens show for `CCCn1c(=O)c2ccccc2n2c(SCc3ccc(F)cc3Cl)nnc12`?
Methyltransferases: inactive

How did O=C(NCC1CCCO1)c1cc(-c2ccccc2F)cc2c1OCCN2Cc1cccnc1 (configuration not stated) do in these assays?
Methyltransferases: inactive

What do the screens show for `COc1ccc(C(=O)N(Cc2ccccc2)S(=O)(=O)c2ccc3c(c2)n(C)c(=O)n3C)cc1`?
Methyltransferases: inactive

Results for CC(C)C1c2cccn2CCN1C(=O)Nc1ccccc1C(F)(F)F (configuration not stated) ?
Methyltransferases: inactive

Results for CN1CCC(N2CC[C@H](c3nc4ccccc4[nH]3)C2)CC1 ?
Methyltransferases: active; MTase-Glo counter: inactive

What do the screens show for `COc1ccc(OC)c2c1cc1n2CC(C)(C(=O)NC2CCCCCC2)N(Cc2ccco2)C1=O` (configuration not stated)?
Methyltransferases: inactive

Results for CCOC(=O)c1cc2n(n1)CC(C)(C(=O)NC1CCCCCC1)N(c1ccccc1OC)C2=O (configuration not stated) ?
Methyltransferases: inactive

Results for CN1C(=O)CCCCC1C(=O)NCCN1CCCCC1 (configuration not stated) ?
Methyltransferases: inactive

What do the screens show for `CCCC1c2ccc(C)n2CCN1C(=O)Nc1ccccc1C(F)(F)F` (configuration not stated)?
Methyltransferases: inactive

How did CN(C)c1cc(N2CCCC(NC(=O)C3CCC3)C2)ncn1 (configuration not stated) do in these assays?
Methyltransferases: inactive

Results for COCCn1ccc2c(C3=CCOCC3)nc(-c3cccc4[nH]ccc34)cc21 ?
Methyltransferases: active; MTase-Glo counter: inactive

What do the screens show for `O=C(C1CCC1)N1CCC(Cc2nncn2Cc2ccccc2)CC1`?
Methyltransferases: inactive

Results for CC1(C(=O)NC2CCCCCCC2)Cn2c(ccc2-c2ccco2)C(=O)N1CCc1ccco1 (configuration not stated) ?
Methyltransferases: inactive

What do the screens show for `CN1C(=O)C(c2ccccc2)CC12CCN(c1ccnc(N)n1)CC2` (configuration not stated)?
Methyltransferases: active; MTase-Glo counter: inactive

Results for COC(=O)c1ncn2c1C(=O)N(CCc1ccc(SC)cc1)C(C)(C(=O)NC1CCCCC1)C2 (configuration not stated) ?
Methyltransferases: inactive

How did CC1CCC(NC(=O)C2(C)Cn3c(ccc3-c3ccco3)C(=O)N2Cc2ccccn2)CC1 (configuration not stated) do in these assays?
Methyltransferases: inactive

How did Cc1ccccc1N1C(=O)c2ccc(-c3ccco3)n2CC1(C)C(=O)NC1CCCC1 (configuration not stated) do in these assays?
Methyltransferases: inactive

How did CCC(C)NC(=O)c1ccc2c(=O)n(C)c3nn(CC(=O)c4cccc(Cl)c4)c(=O)n3c2c1 (configuration not stated) do in these assays?
Methyltransferases: inactive

What do the screens show for `COc1cc(-c2nnc3n(CCc4ccccc4)c(=O)c4ccccc4n23)ccc1O`?
Methyltransferases: inactive

Results for CN1CCCN(CC(=O)N2CCCC(c3ccc(C(=O)O)cc3)C2)CC1 (configuration not stated) ?
Methyltransferases: inactive

Results for Cn1cc2c3c(cccc31)CN(C(=O)c1ccccc1F)CC2 ?
Methyltransferases: active; MTase-Glo counter: inactive

What do the screens show for `O=C(Cn1ccc2cc(S(=O)(=O)N3CCCCC3)ccc21)NC1CCCc2ccccc21` (configuration not stated)?
Methyltransferases: inactive

What do the screens show for `CCCCN1C(=O)c2cc(C(=O)Nc3ccccc3Cl)nn2CC1(C)C(=O)NC1CCCC1` (configuration not stated)?
Methyltransferases: inactive

Results for COC(=O)c1cc2n(n1)CC(C)(C(=O)NC1CCC(C)CC1)N(c1ccc(OC)cc1)C2=O (configuration not stated) ?
Methyltransferases: inactive

What do the screens show for `CC(C)CCn1c(=O)c2ccc(C(=O)NC(C)C)cc2n2c(=O)n(Cc3ccc(Cl)cc3)nc12`?
Methyltransferases: inactive

How did COCCCN1C(=O)c2ccccc2CC1(C)C(=O)NC1CCCCCCC1 (configuration not stated) do in these assays?
Methyltransferases: inactive

What do the screens show for `CCC(C)NC(=O)c1ccc2c(=O)n(C3CC3)c3nn(CC(=O)Nc4cccc(C)c4)c(=O)n3c2c1` (configuration not stated)?
Methyltransferases: inactive

How did CCCN1C(=O)c2cc3ccccc3n2CC1(C)C(=O)NC1CCCCC1 (configuration not stated) do in these assays?
Methyltransferases: inactive
